Laboratory results taken from PubChem BioAssay (NCI).
About 83,000 compounds went through this panel and 20% of them were active in at least one assay; those are over-represented in the sample as a whole.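 Growth was measured after 48 h exposure to one concentration of compound in 96-well plates. Values under 10 count as active.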 A number with no mark means an inactive call. Calls of active or inactive are those of the source.

Key:
Test in all cases: NCI-60 one-dose screen, 48 h (100 = growth as untreated, 0 = no growth, -100 = all killed)
SN12C renal = conditions: 10 µM unless noted
UO-31 renal = conditions: 10 µM unless noted
ACHN renal = conditions: 10 µM unless noted
CAKI-1 renal = conditions: 10 µM unless noted
A498 renal = conditions: 10 µM unless noted
CCRF-CEM leukemia = conditions: 10 µM unless noted
MOLT-4 leukemia = conditions: 10 µM unless noted
SR leukemia = conditions: 10 µM unless noted
RPMI-8226 leukemia = conditions: 10 µM
OVCAR-8 ovarian = conditions: 10 µM unless noted
OVCAR-5 ovarian = conditions: 10 µM unless noted
OVCAR-4 ovarian = conditions: 10 µM unless noted
SK-OV-3 ovarian = conditions: 10 µM
IGROV1 ovarian = conditions: 10 µM unless noted
OVCAR-3 ovarian = conditions: 10 µM unless noted
HS 578T breast = conditions: 10 µM unless noted
NCI/ADR-RES ovarian = conditions: 10 µM unless noted
EKVX NSCLC = conditions: 10 µM unless noted
TK-10 renal = conditions: 10 µM unless noted

Structure (SMILES): CC(C)(C)[Si](C)(C)OC1[C@@H](CNC(=O)NC(=O)CCl)O[C@@H](n2cnc3c(N)ncnc32)[C@H]1O[Si](C)(C)C(C)(C)C (stereo partly specified)
- growth (SN12C renal): -81.9% (active)
- growth (UO-31 renal): -96.8% (active)
- growth (ACHN renal): -95.8% (active)
- growth (CAKI-1 renal): -64.8% (active)
- growth (A498 renal): -12.9% (active)
- growth (CCRF-CEM leukemia): -46.5% (active)
- growth (MOLT-4 leukemia): -53.5% (active)
- growth (SR leukemia): -58.2% (active)
- growth (RPMI-8226 leukemia): -43% (active)
- growth (OVCAR-8 ovarian): -47.7% (active)
- growth (OVCAR-5 ovarian): -37.5% (active)
- growth (OVCAR-4 ovarian): -54.7% (active)
- growth (SK-OV-3 ovarian): 92%
- growth (IGROV1 ovarian): -61.8% (active)
- growth (OVCAR-3 ovarian): -91.5% (active)
- growth (HS 578T breast): -16.9% (active)
- growth (NCI/ADR-RES ovarian): -30.4% (active)

Structure (SMILES): COc1ccc(-n2c(SCc3cc(OC)c(OC)c(OC)c3)nc3ccc(C)cc3c2=O)c(OC)c1
- growth (SN12C renal): 45.2%
- growth (UO-31 renal): 18.2%
- growth (ACHN renal): 44.9%
- growth (CAKI-1 renal): 13.4%
- growth (A498 renal): -16.4% (active)
- growth (CCRF-CEM leukemia): 0% (active)
- growth (MOLT-4 leukemia): 11.3%
- growth (SR leukemia): 7.68% (active)
- growth (RPMI-8226 leukemia): -4.23% (active)
- growth (OVCAR-8 ovarian): 45.6%
- growth (OVCAR-5 ovarian): 43.2%
- growth (OVCAR-4 ovarian): 57.4%
- growth (SK-OV-3 ovarian): 45.3%
- growth (IGROV1 ovarian): 35.7%
- growth (OVCAR-3 ovarian): -4.61% (active)
- growth (HS 578T breast): 6.73% (active)
- growth (NCI/ADR-RES ovarian): 1.42% (active)

Structure (SMILES): Cc1cc(=O)[nH]n1-c1cc(Cl)ccc1N
- growth (EKVX NSCLC): 117%
- growth (SN12C renal): 110%
- growth (UO-31 renal): 89.3%
- growth (TK-10 renal): 98.1%
- growth (ACHN renal): 100%
- growth (A498 renal): 120%
- growth (MOLT-4 leukemia): 112%
- growth (SR leukemia): 96.6%
- growth (RPMI-8226 leukemia): 106%
- growth (OVCAR-8 ovarian): 103%
- growth (OVCAR-5 ovarian): 111%
- growth (SK-OV-3 ovarian): 98.6%
- growth (IGROV1 ovarian): 109%
- growth (OVCAR-3 ovarian): 124%
- growth (HS 578T breast): 123%
- growth (NCI/ADR-RES ovarian): 90.6%

Structure (SMILES): CCOC(=O)C1=C(C)N2C(=NC3=C(CCCC/C3=C\c3ccccc3)C2c2ccccc2)S1 (stereo unspecified)
- growth (SN12C renal): 101%
- growth (UO-31 renal): 91%
- growth (ACHN renal): 102%
- growth (CAKI-1 renal): 90.2%
- growth (A498 renal): 92.3%
- growth (CCRF-CEM leukemia): 98.3%
- growth (MOLT-4 leukemia): 96.4%
- growth (SR leukemia): 90.9%
- growth (RPMI-8226 leukemia): 96.2%
- growth (OVCAR-8 ovarian): 103%
- growth (OVCAR-5 ovarian): 94.8%
- growth (OVCAR-4 ovarian): 93.4%
- growth (SK-OV-3 ovarian): 88.5%
- growth (IGROV1 ovarian): 108%
- growth (OVCAR-3 ovarian): 107%
- growth (HS 578T breast): 99.6%
- growth (NCI/ADR-RES ovarian): 101%

Structure (SMILES): Cc1ccc2nc(NC(=O)CSC(=S)N3CCN(C)CC3)sc2c1
- growth (EKVX NSCLC): 98.1%
- growth (SN12C renal): 100%
- growth (UO-31 renal): 78.5%
- growth (TK-10 renal): 122%
- growth (ACHN renal): 100%
- growth (A498 renal): 108%
- growth (MOLT-4 leukemia): 123%
- growth (SR leukemia): 138%
- growth (RPMI-8226 leukemia): 106%
- growth (OVCAR-8 ovarian): 75.6%
- growth (OVCAR-5 ovarian): 105%
- growth (OVCAR-4 ovarian): 100%
- growth (SK-OV-3 ovarian): 108%
- growth (IGROV1 ovarian): 86.7%
- growth (OVCAR-3 ovarian): 120%
- growth (HS 578T breast): 114%
- growth (NCI/ADR-RES ovarian): 89%

Structure (SMILES): CCN1CCN(C(=S)SCC(=O)Nc2nc3ccc(OC)cc3s2)CC1
- growth (EKVX NSCLC): 101%
- growth (SN12C renal): 97.6%
- growth (UO-31 renal): 79%
- growth (TK-10 renal): 111%
- growth (ACHN renal): 110%
- growth (CAKI-1 renal): 81.8%
- growth (A498 renal): 105%
- growth (MOLT-4 leukemia): 97.2%
- growth (SR leukemia): 88.3%
- growth (RPMI-8226 leukemia): 98%
- growth (OVCAR-8 ovarian): 103%
- growth (OVCAR-5 ovarian): 98.8%
- growth (OVCAR-4 ovarian): 93.3%
- growth (SK-OV-3 ovarian): 112%
- growth (OVCAR-3 ovarian): 101%
- growth (HS 578T breast): 106%
- growth (NCI/ADR-RES ovarian): 99.6%

Structure (SMILES): Nc1cc2[nH]c(=O)c3ccccc3c2cc1Br
- growth (EKVX NSCLC): 44.7%
- growth (SN12C renal): 72.8%
- growth (TK-10 renal): 45.2%
- growth (ACHN renal): 93.9%
- growth (CAKI-1 renal): 54.3%
- growth (A498 renal): 37.7%
- growth (CCRF-CEM leukemia): 81.2%
- growth (SR leukemia): 61.9%
- growth (RPMI-8226 leukemia): 76.9%
- growth (OVCAR-8 ovarian): 77.6%
- growth (OVCAR-5 ovarian): 60.6%
- growth (OVCAR-4 ovarian): 59.2%
- growth (SK-OV-3 ovarian): 87.9%
- growth (IGROV1 ovarian): 59.6%
- growth (OVCAR-3 ovarian): 72.1%
- growth (HS 578T breast): 67%
- growth (NCI/ADR-RES ovarian): 81.7%

Structure (SMILES): O=C1C(OCCOc2ccccc2)=C(OCCOc2ccccc2)C(=O)c2ccccc21
- growth (EKVX NSCLC): 103%
- growth (SN12C renal): 51.8%
- growth (UO-31 renal): 46.9%
- growth (TK-10 renal): 116%
- growth (ACHN renal): 73.5%
- growth (A498 renal): 94.7%
- growth (MOLT-4 leukemia): 82.9%
- growth (SR leukemia): 60.1%
- growth (RPMI-8226 leukemia): 78.8%
- growth (OVCAR-5 ovarian): 124%
- growth (SK-OV-3 ovarian): 57.9%
- growth (IGROV1 ovarian): 62.7%
- growth (OVCAR-3 ovarian): 78.2%
- growth (HS 578T breast): 60.3%
- growth (NCI/ADR-RES ovarian): 68.8%

Structure (SMILES): CON=C1C[C@]2(C[C@@H]3C[C@@H](C/C=C(\C)C[C@@H](C)/C=C/C=C4\CO[C@@H]5[C@H](O)C(C)=C[C@@H](C(=O)O3)[C@]45O)O2)O[C@H](/C(C)=C/C(C)C)[C@H]1C
- growth (EKVX NSCLC): 20%
- growth (SN12C renal): 55%
- growth (TK-10 renal): 81.9%
- growth (ACHN renal): 44.3%
- growth (CAKI-1 renal): 44.8%
- growth (A498 renal): 38.3%
- growth (CCRF-CEM leukemia): 38.2%
- growth (MOLT-4 leukemia): -20.4% (active)
- growth (SR leukemia): -39.5% (active)
- growth (RPMI-8226 leukemia): 43.7%
- growth (OVCAR-8 ovarian): 66.4%
- growth (OVCAR-5 ovarian): 70.1%
- growth (OVCAR-4 ovarian): 57.2%
- growth (SK-OV-3 ovarian): 95.2%
- growth (IGROV1 ovarian): 28.1%
- growth (OVCAR-3 ovarian): 1.95% (active)
- growth (HS 578T breast): 60.2%
- growth (NCI/ADR-RES ovarian): 64.8%
